Assay in all cases: NP40-soluble protein abundance relative to vehicle (solubility fold change) (ratio); higher = more soluble protein in presence of AMP-PNP
In one experiment the target is T1, DDX49 (UniProt Q9Y6V7).
T1 sequence (whole entry): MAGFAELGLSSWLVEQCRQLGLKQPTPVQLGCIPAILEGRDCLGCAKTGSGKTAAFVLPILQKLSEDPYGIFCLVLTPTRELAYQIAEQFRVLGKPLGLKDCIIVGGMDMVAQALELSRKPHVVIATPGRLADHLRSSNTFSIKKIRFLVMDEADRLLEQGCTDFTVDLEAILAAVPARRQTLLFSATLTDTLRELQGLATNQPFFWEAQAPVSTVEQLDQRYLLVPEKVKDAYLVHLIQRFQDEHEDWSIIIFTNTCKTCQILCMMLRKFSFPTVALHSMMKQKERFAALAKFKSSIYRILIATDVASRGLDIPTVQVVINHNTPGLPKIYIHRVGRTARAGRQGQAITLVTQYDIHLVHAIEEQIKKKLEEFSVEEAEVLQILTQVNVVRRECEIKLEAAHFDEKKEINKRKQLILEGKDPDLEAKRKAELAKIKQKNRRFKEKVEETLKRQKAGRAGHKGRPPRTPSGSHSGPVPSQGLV
Put shortly: (§1)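 Jurkat crude lysate (Dounce-homogenised) was treated with eight concentrations from 0.1 to 10 mM for 10 min at room temperature, then 3 min at 37 °C. It was solubilised with 0.8% NP40 and benzonase (60 min, 4 °C) and ultracentrifuged, and the supernatant was TMT-labelled for LC-MS/MS. Intensities were vsn-normalised, and the value is the fold change against the NP40-processed vehicle per replicate, from three independent experiments.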

The next experiment concerns the target T2, MAD1L1 (UniProt Q9Y6D9).
T2 sequence (whole entry): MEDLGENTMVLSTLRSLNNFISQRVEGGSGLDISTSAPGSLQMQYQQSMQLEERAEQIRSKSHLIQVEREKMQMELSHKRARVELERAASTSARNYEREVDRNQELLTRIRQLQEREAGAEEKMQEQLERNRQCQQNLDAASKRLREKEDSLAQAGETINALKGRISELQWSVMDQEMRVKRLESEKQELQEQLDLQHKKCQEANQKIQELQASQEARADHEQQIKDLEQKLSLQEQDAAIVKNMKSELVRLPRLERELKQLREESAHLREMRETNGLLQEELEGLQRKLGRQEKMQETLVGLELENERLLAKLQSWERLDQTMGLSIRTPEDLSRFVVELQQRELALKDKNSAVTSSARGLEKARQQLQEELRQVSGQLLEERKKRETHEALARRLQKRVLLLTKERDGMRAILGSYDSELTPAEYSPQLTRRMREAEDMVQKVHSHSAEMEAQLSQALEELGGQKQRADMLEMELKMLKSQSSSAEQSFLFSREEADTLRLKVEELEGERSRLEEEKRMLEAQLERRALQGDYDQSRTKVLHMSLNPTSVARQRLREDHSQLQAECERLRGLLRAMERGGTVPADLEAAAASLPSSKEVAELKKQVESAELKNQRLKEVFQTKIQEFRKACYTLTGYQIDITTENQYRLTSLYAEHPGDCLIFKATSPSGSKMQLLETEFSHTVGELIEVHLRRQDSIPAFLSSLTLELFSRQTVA
An outline of the steps: as §1

The target in a further experiment is T3, OAS3 (UniProt Q9Y6K5).
T3 sequence (whole entry): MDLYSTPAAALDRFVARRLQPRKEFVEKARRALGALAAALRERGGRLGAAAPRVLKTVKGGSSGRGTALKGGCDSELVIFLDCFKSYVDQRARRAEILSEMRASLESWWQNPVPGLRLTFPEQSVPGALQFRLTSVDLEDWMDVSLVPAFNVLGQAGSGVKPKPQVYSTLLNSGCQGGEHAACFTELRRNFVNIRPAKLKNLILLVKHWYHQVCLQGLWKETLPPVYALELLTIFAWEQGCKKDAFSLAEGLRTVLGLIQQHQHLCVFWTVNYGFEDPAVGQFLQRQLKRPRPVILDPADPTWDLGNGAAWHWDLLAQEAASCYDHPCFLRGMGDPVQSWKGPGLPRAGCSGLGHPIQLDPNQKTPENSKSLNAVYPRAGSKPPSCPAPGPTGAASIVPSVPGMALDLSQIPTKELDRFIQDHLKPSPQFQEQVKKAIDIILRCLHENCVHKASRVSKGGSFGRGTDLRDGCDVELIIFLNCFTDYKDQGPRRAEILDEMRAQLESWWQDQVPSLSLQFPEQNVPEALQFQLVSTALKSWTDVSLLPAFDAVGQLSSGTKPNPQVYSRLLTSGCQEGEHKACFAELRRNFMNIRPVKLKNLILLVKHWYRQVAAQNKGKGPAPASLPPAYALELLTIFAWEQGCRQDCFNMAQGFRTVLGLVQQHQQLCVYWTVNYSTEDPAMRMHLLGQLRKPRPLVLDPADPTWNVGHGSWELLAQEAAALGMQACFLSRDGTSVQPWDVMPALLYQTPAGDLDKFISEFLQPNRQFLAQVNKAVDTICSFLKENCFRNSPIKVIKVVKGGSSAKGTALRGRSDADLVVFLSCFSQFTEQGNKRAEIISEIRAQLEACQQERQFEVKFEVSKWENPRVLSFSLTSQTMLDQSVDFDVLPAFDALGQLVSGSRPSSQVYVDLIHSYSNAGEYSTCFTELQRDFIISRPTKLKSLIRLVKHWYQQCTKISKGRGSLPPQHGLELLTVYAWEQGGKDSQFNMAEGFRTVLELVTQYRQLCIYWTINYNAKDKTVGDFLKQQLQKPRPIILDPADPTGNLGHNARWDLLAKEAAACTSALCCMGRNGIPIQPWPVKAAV
Put shortly:
as §1

In another experiment the target is S4R3R2 (UniProt Q9NXR5). An outline of the steps:
as §1

The record followed here is the supplement of paper PMC6411743.

± gives the standard deviation of the averaged measurements. About 6,200 targets were measured; listed, in parts, are those with the largest changes and a random draw of the rest.

S4R3R2, sequence (Q9NXR5 whole entry, one chain of several): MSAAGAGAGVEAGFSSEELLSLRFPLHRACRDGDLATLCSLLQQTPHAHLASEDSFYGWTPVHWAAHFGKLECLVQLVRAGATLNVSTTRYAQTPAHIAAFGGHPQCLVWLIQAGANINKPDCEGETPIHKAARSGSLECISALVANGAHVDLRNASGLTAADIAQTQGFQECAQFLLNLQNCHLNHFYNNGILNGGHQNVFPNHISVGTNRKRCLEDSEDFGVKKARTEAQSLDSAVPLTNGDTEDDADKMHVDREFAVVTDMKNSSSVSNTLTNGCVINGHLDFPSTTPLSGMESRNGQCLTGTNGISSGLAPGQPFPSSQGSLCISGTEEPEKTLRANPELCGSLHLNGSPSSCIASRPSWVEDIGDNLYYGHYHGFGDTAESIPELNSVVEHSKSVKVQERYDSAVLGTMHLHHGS

Take `Nc1ncnc2c1ncn2[C@@H]1O[C@H](COP(=O)(O)OP(=O)(O)NP(=O)(O)O)[C@@H](O)[C@H]1O` [adenylyl imidodiphosphate]: the NP40-soluble protein abundance in the experiment with DDX49 (concentration: 1mM) is 1.09 ± 0.076; with DDX49 (concentration: 2mM), 1.13 ± 0.092; with DDX49 (concentration: 4mM), 1.15 ± 0.12; with DDX49 (concentration: 6mM) it was 1.13 ± 0.1; with DDX49 (concentration: 8mM) it was 1.15 ± 0.12; in the experiment with DDX49 (concentration: 10mM), 1.24 ± 0.21. Besides, the NP40-soluble protein abundance with MAD1L1 (concentration: 1mM) amounted to 1.02 ± 0.028; with MAD1L1 (concentration: 2mM), 1.03 ± 0.039; in the experiment with MAD1L1 (concentration: 4mM), 1.02 ± 0.047; in the experiment with MAD1L1 (concentration: 6mM), 0.986 ± 0.021; with MAD1L1 (concentration: 8mM) it was 0.983 ± 0.046; with MAD1L1 (concentration: 10mM), 1 ± 0.057. In addition, the NP40-soluble protein abundance was 1.01 ± 0.012 with OAS3 (concentration: 1mM); 1.02 ± 0.04 with OAS3 (concentration: 2mM); 1.02 ± 0.032 in the experiment with OAS3 (concentration: 4mM); 0.998 ± 0.033 with OAS3 (concentration: 6mM); 1.02 ± 0.043 in the experiment with OAS3 (concentration: 8mM); 0.998 ± 0.018 in the experiment with OAS3 (concentration: 10mM). The NP40-soluble protein abundance is 1.04 ± 0.031 in the experiment with S4R3R2 (concentration: 1mM); 1.05 ± 0.063 with S4R3R2 (concentration: 2mM); 1.02 ± 0.027 with S4R3R2 (concentration: 4mM); 1.01 ± 0.041 with S4R3R2 (concentration: 6mM); 0.983 ± 0.011 in the experiment with S4R3R2 (concentration: 8mM); 0.983 ± 0.022 with S4R3R2 (concentration: 10mM).
